In the library only some 4.6% were active in any assay of this set; here they are far more common.
TR SRC2 fluor cs – Total Fluorescence Counterscreen for Inhibitors of the Interaction of Thyroid Hormone Receptor and Steroid Receptor Coregulator 2 | TRb/SRC2 Texas Red total fluorescence interference | Potency, µM (highest dose often 106 µM) | actives 0.29% (n = 280,000) | AID 1479, 2009; active means well fitted curve in either direction with a large enough effect; inconclusive means small, poorly fitted or top-dose-only effect
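Human TRβ ligand-binding domain (0.6 uM) and Texas Red SRC2 peptide (20 nM) in Tris buffer with 1 uM T3 and 5% DMSO were incubated with pinned compound for 5 hr at ambient temperature. Total fluorescence was computed as S + 2P (555/632 nm).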
Tau FP inhib – qHTS for Inhibitors of Tau Fibril Formation, Fluorescence Polarization. Potency, µM (series often up to 57.7 µM), most hits filed as inhibitors. K18 P301L tau heparin fibrillization, Alexa594 FP, 6 h. actives 0.39% (n = 280,000); further: nearly all actives have a fitted effect of over 55% in size
Target sequence (P10636 561-689 P618L limits assumed): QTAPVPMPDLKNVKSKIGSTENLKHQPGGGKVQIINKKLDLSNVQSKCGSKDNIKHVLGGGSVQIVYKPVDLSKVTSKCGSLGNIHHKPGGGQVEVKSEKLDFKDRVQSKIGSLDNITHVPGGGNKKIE
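Heparin (20 uM) drove fibril formation of recombinant tau K18 P301L, 15 uM unlabeled with 0.24 uM Alexa 594 label, for 6 hr at 37 C in 100 mM sodium acetate pH 7. Fluorescence polarization (555/632 nm) read 1 hr after 30 uM ThT.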
PNC assembly inh – High Content Assay for Compounds that inhibit the Assembly of the Perinucleolar Compartment; PC3M PTB-GFP, PNC prevalence imaging, 16 h; active compounds read low; activity change (PNC), negative = inhibition, % at 10 µM; actives 3.1% (n = 140,000);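 active means readout at or below -70, meaning at least 70% loss of cells showing the perinucleolar compartment, a nuclear body marking cancer cells; inconclusive means readout between -30 and a set limit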
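Read-out is percentage of cells bearing a perinucleolar compartment, from automated 20x imaging of fixed, Hoechst-stained PC3M PTB-GFP cells. Cells were seeded 4 h, then exposed 16 h to compound (23 nl of library stock) in duplicate plates.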
Tau fibril ThT – qHTS for Inhibitors of Tau Fibril Formation, Thioflavin T Binding | Microtubule-associated protein tau (Homo sapiens), P10636 | recombinant tau K18 P301L, heparin-induced fibrillization, ThT fluorescence | Potency, µM (titrated, usually from 57.4 µM), most hits filed as inhibitors | actives 2.1% (n = 270,000) | AID 1460, 2008; further: nearly all actives have a fitted effect of over 55% in size
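Fibril formation assay: tau K18 P301L at 15 uM with trace Alexa 594 label, heparin inducer 20 uM, pH 7 sodium acetate buffer, 37 C for 6 hr; endpoint ThT signal.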
Tau fluor counter – Counterscreen qHTS for Inhibitors of Tau Fibril Formation, Fluorescence Polarization; tau K18 P301L (four-repeat tau fragment) Alexa594 fluorescence, heparin fibrillization; Potency, µM (series often up to 57.7 µM); actives 0.93% (n = 280,000); further: nearly all actives have a fitted effect of over 55% in size
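Human K18 P301L tau (15 uM unlabeled plus 0.24 uM Alexa 594-labeled, final) in 100 mM sodium acetate pH 7 was mixed with compound and 20 uM heparin and incubated 6 hr at 37 C.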
TRb SRC2 PPI – qHTS for Inhibitors of the Interaction of Thyroid Hormone Receptor and Steroid Receptor Coregulator 2; Potency, µM (titrated, usually from 106 µM), actives largely listed as inhibitors; Thyroid hormone receptor beta (Homo sapiens), P10828; actives 0.065% (n = 280,000); TRbeta-SRC2 peptide binding, fluorescence polarization; receptor liganded with 1 µM T3; further: nearly all actives have a fitted effect of over 50% in size
Target sequence (P10828 whole entry, looked up): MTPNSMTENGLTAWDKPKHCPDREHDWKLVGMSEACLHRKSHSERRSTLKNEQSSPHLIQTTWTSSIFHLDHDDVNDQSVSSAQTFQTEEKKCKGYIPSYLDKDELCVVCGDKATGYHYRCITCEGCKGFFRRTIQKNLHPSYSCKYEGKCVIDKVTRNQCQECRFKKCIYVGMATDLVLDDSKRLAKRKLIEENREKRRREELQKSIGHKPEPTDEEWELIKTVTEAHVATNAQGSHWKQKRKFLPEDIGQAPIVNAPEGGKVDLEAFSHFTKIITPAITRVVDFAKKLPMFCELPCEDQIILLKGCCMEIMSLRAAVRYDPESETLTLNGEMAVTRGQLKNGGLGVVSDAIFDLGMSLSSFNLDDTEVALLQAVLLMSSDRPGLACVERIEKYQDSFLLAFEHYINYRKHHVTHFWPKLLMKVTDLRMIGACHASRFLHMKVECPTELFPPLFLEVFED
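Human TRb ligand-binding domain (0.6 uM) is mixed with 20 nM Texas Red SRC2 peptide and 1 uM T3; after compound addition and 5 hr at ambient temperature, polarization is measured and normalized to unbound and bound controls.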
A number is an active result; – = inactive; ? = inconclusive; · = no result shown; [ ] = dose if it differs, or a comment. Unless noted, the call rests on the fitted dose curve; in most records, active means well fitted curve in the direction sought with a large enough effect; inconclusive means small, poorly fitted or top-dose-only effect, or another doubt; inactive means no such curve, though single readings can be large; an effect the other way counts as inactive or inconclusive.

SMILES	TR SRC2 fluor cs	Tau FP inhib	PNC assembly inh	Tau fibril ThT	Tau fluor counter	TRb SRC2 PPI
CC[C@@H]1C(c2ccc(F)cc2)=NN(c2ccc(Br)cc2)[C@H]1C(=O)N1CCOC1=O	–	–	·	?	10µM[quencher]	–
COc1cc(OC)c(NC(=O)Cn2ncn3c(cc4cc(C)ccc43)c2=O)cc1Cl	–	–	·	–	–	–
CCOC(=O)Cn1c(=NC(=O)C2COc3ccccc3O2)sc2cc(S(N)(=O)=O)ccc21 (stereo not given)	–	–	-134	–	–	–
Nc1ccc(N(CCO)CCO)cc1	–	16µM	·	11µM	?	?
COc1ccc(CCn2c(NN)nc3c2c(=O)[nH]c(=O)n3C)cc1	–	?	·	·	?	–
Cc1nc2cc(Nc3nnc(-c4ccccc4)c4ccccc34)ccc2n1C	–	–	–	–	–	–
COc1ccc(C)cc1NC(=O)C1CCN(S(=O)(=O)c2cccc3nonc23)CC1	–	–	·	–	–	–
COc1cc(OC)cc(C(=O)NCCSc2c[nH]c3ccccc23)c1	–	–	·	·	?	–
O=C(NCc1ccccc1)c1ccc2c(=O)[nH]c3c(C(=O)NCC4CCCO4)sc(=S)n3c2c1 (stereo not given)	–	–	·	14µM	?	–
COc1ccc(N2CCC(CNC(=S)Nc3cccc(OC)c3)C2)cc1 (stereo not given)	–	–	–	?	11µM[quencher]	–
CCn1c(N)c(C(=O)NCC2CCCO2)sc1=S (stereo not given)	–	?	–	35µM	–	–
COc1ccc(OCC(O)CN(CCO)CC(O)Cn2ccc3ccccc32)cc1 (stereo not given)	–	–	–	–	–	–
CCOC(=O)C1=C(C)OC(N)=C(C#N)C1c1cc2c(cc1[N+](=O)[O-])OCO2 (stereo not given)	–	?	·	28µM	?	–
COc1ccc(-c2cc(C3CCN(C(=O)OC(C)(C)C)CC3)[nH]n2)cc1	–	–	·	–	–	–
CCn1c(-c2ccc(C(C)(C)C)cc2)n[nH]c1=S	–	–	-88.6	–	–	–
CCS(=O)(=O)NCC(c1cccnc1)N1CCN(c2ccc(OC)cc2)CC1 (stereo not given)	–	–	·	–	–	–
Cc1sc(NC(=O)c2sc3nc4c(C)cccc4cc3c2N)c(C#N)c1C	–	–	?	16µM	?	–
COc1ccc(NC(=O)Cn2nnc(-c3ccccc3NS(=O)(=O)c3ccccc3)n2)cc1	–	16µM	–	–	?	–
CCCC(=O)Nc1ccc(-c2csc(N/N=C\c3ccncc3)n2)cc1	–	?	·	·	16µM[quencher]	–
O=C(Nc1cccc([N+](=O)[O-])c1)c1cccc(C(=O)Nc2cccc([N+](=O)[O-])c2)c1	–	–	·	–	?	–
Cc1ccc(S(=O)(=O)c2nnn3c2nc(Nc2ccc(C(C)C)cc2)c2sccc23)cc1C	–	13µM	·	–	?	–
CC1(C)C(=O)C=C[C@]2(C)C1CC(=O)[C@]1(C)C2CC[C@@]2(C)C(c3ccoc3)OC(=O)C3O[C@@]321 (stereo not given in full)	–	–	·	?	–	–
CC(C)(C)C(=O)NCCc1nc2ccccc2n1CCCCOc1ccccc1	–	–	·	?	–	–
O=C(Cc1ccccc1)Nc1sc2c(c1C(=O)Nc1ccccc1)CCCCC2	?	–	·	–	–	–
CCc1nnc(NC(=O)CSc2nnc(COc3ccccc3)n2-c2ccc(C)cc2)s1	–	–	–	–	–	–
SMILES	TR SRC2 fluor cs	Tau FP inhib	PNC assembly inh	Tau fibril ThT	Tau fluor counter	TRb SRC2 PPI
COc1ccccc1NS(=O)(=O)c1cc(NC(=O)C(C)C)ccc1N1CCCCC1	–	–	·	–	–	–
Cc1ccc(N=Nc2c(N)nn(-c3ccccc3)c2N)cc1	–	–	?	4.5µM	?	–
COc1ccc(/C=C(/C#N)c2nc(-c3ccc(-c4ccccc4)cc3)cs2)cc1OC	?	?	·	?	–	?
Cc1ccc(-c2nc3s/c(=C\c4ccco4)c(=O)n3n2)cc1	–	–	–	?	–	–
CC(=O)N=C(N)Sc1nc2ccccc2[nH]1	–	–	-100	–	–	–
COc1ccc([C@H]2Oc3cc(O)cc(O)c3C(=O)C2[C@@H]2C(=O)c3c(O)cc(O)cc3O[C@@H]2c2ccc(OC)cc2)cc1 (stereo not given in full)	–	18µM	·	?	–	?
CC(=O)c1ccc(C(=O)Nc2ccc(N3CCOCC3)cc2)cc1	–	–	–	2.2µM	–	–
O=C(Nc1ccc(OCc2ccccc2)cc1)c1cccnc1	–	–	-112	–	–	–
N#Cc1cc2ccccc2nc1SCc1ccccn1	–	–	–	16µM	–	–
O=C(CCl)Nc1ccccc1Sc1ccc(Cl)cc1	–	–	–	–	–	–
CCOC(=O)N1CCN(C(=O)c2ccc(N3C(=O)CCC3=O)cc2)CC1	–	–	-89	–	–	–
O=C(CSCC(=O)N1CCN(c2ccccc2)CC1)Nc1nc(-c2ccc(Cl)s2)cs1	–	–	-108	?	–	–
CCOC(=O)N1CCN(C(=O)c2ccc(OCC)cc2)CC1	–	–	·	–	–[2.34 µM]	–
Cc1cc(C)cc(NC(=O)C2CCCN2S(=O)(=O)c2ccc3nc(-c4ccccc4)[nH]c3c2)c1 (stereo not given)	–	?	·	–	14.1µM[quencher]	–
Cc1c(/C=N/NC(=O)c2ccc(O)cc2)c2ccccn2c1C(=O)c1ccc(F)cc1	–	?	–	?	16µM[quencher]	–
Cn1c(=O)c2[nH]c(N=Nc3ccc(N)cc3N)nc2n(C)c1=O	–	–	·	14µM	?	–
N#Cc1ccccc1CN1C(=O)S/C(=C/c2cccn2-c2ccc(C(=O)O)cc2)C1=O	–	–	?	–	–	–
Cc1sc2nc3c4ccccc4c(NCc4ccco4)nn3c(=O)c2c1C	–	35µM	–	25µM	?	–
CCCN(CCC)C(=O)C1CCCN(S(=O)(=O)c2cc(Br)cc3c2N(C(=O)CC)CC3)C1 (stereo not given)	–	–	·	–	–	–
N/C(=N\OC(=O)c1ccc2ccccc2c1)c1ccccn1	–	–	·	–	–	–
O=C(c1ccco1)[C@@H]1[C@@H]2C(=O)N(c3ccc(Br)cc3)C(=O)[C@@H]2C2c3ccccc3C=CN21 (stereo not given in full)	–	–	–	20µM	–	–
COc1ccc(Nc2ccnc(Nc3ccc(OC)cc3)n2)cc1	–	–	-93	?	?	–
Cc1ccc(C(=O)Nc2ccc3c(c2)OCO3)cc1NC(=O)c1ccco1	–	–	·	?	–	–
CCc1ccc(NC(=O)CCn2c(=O)c3cccn3c3ccccc32)cc1	–	–	·	–	–	–
COC(=O)C1=C(C)NC(=O)/C1=C\c1cc(C)n(-c2ccccc2)c1C	–	–	·	13µM	?	–

Assay outcomes: PubChem BioAssay, National Center for Advancing Translational Sciences (NCATS)
